Cycloheximide cs = Cycloheximide Counterscreen for Small Molecule Inhibitors of Shiga Toxin; max response, %; AID 2314, 2010; hit rate 12% among 300,000; cell reporter, cycloheximide protein synthesis inhibition counterscreen; in the data active = max response mostly above about 13%, no sharp cut-off; inactive = mostly below about 14%; also: read at 38.3 µM for the half of the compounds with a filed dose
Pf growth 48h = Primary qHTS for delayed death inhibitors of the malarial parasite plastid, 48 hour incubation; P. falciparum luciferase growth in erythrocytes, 48 h; Potency, µM (series often up to 28.7 µM), hits mostly inhibitors; hit rate 5.9% among 310,000; AID 504832, 2011
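Read-out is firefly luciferase luminescence from an integrated reporter in P. falciparum, so falling signal marks reduced parasite growth. Infected erythrocytes were at 2% hematocrit and 0.1% parasitemia (final) in Albumax-supplemented RPMI 1640.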
Shiga toxin inh = A qHTS for Small Molecule Inhibitors of Shiga Toxin; Vero cells, Shiga toxin protein synthesis inhibition reporter; inhibition, % at 38.7 µM; hit rate 9.2% among 290,000; AID 2315, 2010; in the data active = inhibition mostly above about 28%, no sharp cut-off; inactive = mostly below about 43%
NS1 inh = qHTS Assay for Inhibitors of Influenza NS1 Protein Function; Potency, µM (series often up to 46.1 µM); hit rate 0.4% among 270,000; calls by dose curve; also: actives are rising curves; nearly all actives have a fitted effect of over 50% in size
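A cell-based growth assay was used: compounds that relieve NS1-induced slow growth of budding yeast raise OD600. Assay medium was yeast nitrogen base with ammonium sulphate and -URA supplement, pH 6.0, with 2% galactose.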
Sm TGR block = qHTS Assay for the Inhibitors of Schistosoma Mansoni Peroxiredoxins. Schistosoma mansoni thioredoxin glutathione reductase (TGR), Q962Y6. hit rate 3% among 360,000. Potency, µM (series often up to 114 µM), usual class: inhibitors. purified TGR, DTNB reduction, TNB absorbance 405 nm; also: nearly all actives have a fitted effect of over 60% in size
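TGR 20 nM + NADPH 100 uM (dispensed conc.), cpd preinc 15 min RT; start with NADPH (500 uM addition) then DTNB (15 mM addition). Kinetic TNB absorbance, 405 nm filter. Four-parameter Hill fit across titration.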
Pf growth 96h = Primary qHTS for delayed death inhibitors of the malarial parasite plastid, 96 hour incubation. P. falciparum luciferase reporter growth, 96 h. Potency, µM (titrated, usually from 28.7 µM), hits mostly inhibitors. hit rate 6.9% among 320,000. AID 504834, 2011
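Plates of compound plus infected erythrocytes (2% hematocrit, 0.05% parasitemia final) incubate 96 hours, 37 C, 5% CO2. Detection reagent added; reduced luminescence from the parasites' luciferase reporter flags inhibition.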
Numbers stand for hits; 0 = inactive; ? = inconclusive; - = no result given; [ ] = another dose, or the depositor's remark. Only some compounds are listed: those with a hit (about 21% of all), similar ones and a draw of the others. Unless noted, calls follow the shape of the dose curve; as a rule, active = well fitted curve in the direction sought with a large enough effect; inconclusive = small, poorly fitted or top-dose-only effect, or another doubt; inactive = no such curve, though single readings can be large; an effect the other way counts as inactive or inconclusive.

SMILES	Cycloheximide cs	Pf growth 48h	Shiga toxin inh	NS1 inh	Sm TGR block	Pf growth 96h
Cc1ccc(NC(=O)COC(=O)C2CCC2)cc1S(=O)(=O)N1CCCCC1	-	0	-	-	0	?
Cc1[nH]c(=O)[nH]c(=O)c1S(=O)(=O)N1CCC(C(=O)NC(C)c2ccccc2)CC1 (centres undefined)	0	0	0	0	0	4.15µM
COc1ccc(-n2nc(C(=O)N3CCCC(C)C3)c3c4ccccc4n(C)c3c2=O)cc1Cl (centres undefined)	-	-	-	-	0	-
Cc1ccc(NC(=S)NCc2ccccn2)cc1	38	0	108	0	0	0
CN(Cc1ccsc1)C(=O)Cn1cc(Br)ccc1=O	29	0	78	0	0	0
Cn1c(C(=O)N/N=C/c2ccccc2)cc2ccccc21	21	0	0	0	?	0
CS(=O)(=O)N(CC(=O)N1CCCC1)c1cccc(F)c1	0	0	-	0	0	0
O=C(NCc1ccccn1)C(=O)NN=C1CCCCCCC1	0	0	0	-	0	?
CC(C)C[C@H]1CN=C(Nc2ccccc2)N1CC1CCC1	0	0	0	0	0	0
COC(=O)c1ccc(NC(=O)COc2coc(CN3CCc4ccccc43)cc2=O)cc1	-	?	-	-	0	0
CCCCN(C(=O)c1ccco1)c1nnc(-c2cc(OC)c(OC)c(OC)c2)s1	0	1.9µM	0	0	0	-
C[n+]1ccn(CC(=O)c2ccc(Br)cc2)c1	0	12µM	0	0	0	9.3µM
COc1ccc(C2C(C(=O)Nc3ccc(OC)c(OC)c3)c3ccccc3C(=O)N2C)cc1 (centres undefined)	0	?	0	-	0	?
O=C(NCc1ccccn1)Nc1ccccc1	42.8	0	82.0	0	0	0
O=C(Nc1ccccc1C(=O)NCc1ccco1)c1ccco1	0	0	0	0	0	-
CCn1c(SCC(=O)N/N=C/C=C\c2ccco2)nc2ccccc21	0	0	0	0	22µM	0
Cc1sc2ncnc(SCC(=O)Nc3nc(-c4ccc(F)c(F)c4)cs3)c2c1C	0	0	0	0	0	0
O=C(c1ccc2c(c1)OCO2)N1CCC2(CC1)Oc1ccc(F)cc1C(=O)C21CC(c2ccccc2)=NO1 (centres undefined)	0	13µM	0	0	0	?
CC1CN(c2nc(-c3ccc(Br)cc3)nnc2-c2ccccc2)CC(C)N1 (centres undefined)	0	?	0	0	0	8.28µM
O=C(Nc1nnc(SCc2ccc(F)cc2)s1)C1CC(=O)N(c2ccc3c(c2)OCCO3)C1 (centres undefined)	15	0	0	0	0	0
CCOC(=O)c1cccc(NC(=O)CSc2nc3cc4ccccc4cc3[nH]2)c1	-	-	-	-	0	-
Cc1ccc2nc(-c3ccc(NC(=O)c4ccc(N)cc4)c(S(=O)(=O)O)c3)sc2c1	-	-	-	0	-	-
O=C(CSc1ccc(Cl)cc1)Nc1cccc(-c2nc3ccccc3[nH]2)c1	0	3.7µM	0	0	0	?
CCOc1ccc(N(CC)C(=O)c2cc3c(s2)-c2ccc(Cl)cc2SC3)cc1	-	-	-	-	0	-
CCCS(=O)(=O)N1CCC(C(=O)N2CCOCC2)CC1	0	0	0	0	0	?
SMILES	Cycloheximide cs	Pf growth 48h	Shiga toxin inh	NS1 inh	Sm TGR block	Pf growth 96h
Cc1[nH]c2ccccc2c1/C=C/c1cc[n+](C)cc1	0	0.415µM	0	0	0	0.147µM
O=C(CSc1nc2ccccc2nc1Cc1ccccc1)Nc1ccccc1C(F)(F)F	-	-	-	-	0	-
CCc1ccc(N2Cc3ccccc3C2)cc1	58	0	99	0	18µM	?
CC(=C1C(=O)c2ccccc2C1=O)N1CCC(C(N)=O)(N2CCCCC2)CC1	0	0	0	0	31.6µM	-
COc1ccc(C(CC(=O)c2ccc(C)cc2)C(C#N)C#N)cc1OC (centres undefined)	29	13µM	66	0	?	0
NC(=O)C1CCN(C(=O)c2ccco2)CC1	0	0	0	0[9.22 µM]	0	0
Cc1cc(Cl)c2oc(C(=O)NCCN3CCCCC3CO)c(C)c2c1 (centres undefined)	15	?	0	0	0	13µM
CCc1cc2c(cc3c(=O)n(CCCC(=O)NCc4cccc(Cl)c4)ncn32)s1	-	-	-	-	0	-
Nc1ccc(-c2nc3ccc(C(=O)O)cc3s2)cc1	0	0	0	0	0	0
COc1ccc(N(CC(=O)NCCc2cccc(C)c2)S(=O)(=O)c2c(C)nn(C)c2C)cc1	-	-	-	-	0	-
CCOc1ccccc1OCCC(=O)OCC(=O)c1ccc[nH]1	0	0	0	-	0	0
Cc1ccccc1OCCSc1nnc(-c2cccnc2)n1N	0	0	0	0	0	0
O=C1C=C(c2ccccc2)OC2(CCCC2)O1	0	0	0	0	0	?
Cc1ccc(CCNC(=O)c2ccc3nc(N4CCC(C)CC4)sc3c2)cc1	-	-	-	-	0	-
Cc1ccc(S(=O)(=O)c2nc(-c3ccccc3)oc2N2CCCCCC2)cc1	-	-	-	-	0	-
Cc1ccc(C)c(NC(=O)/C(C#N)=C/c2cn(CC(=O)NCc3ccco3)c3ccccc23)c1	0	0	0	0	0	14.7µM
O=P(O)(O)OC1[C@H](O)[C@H](OP(=O)(O)O)C(OP(=O)(O)O)[C@H](OP(=O)(O)O)[C@H]1O (some centres undefined)	0	-	0	-	-	-
CC1CCCCN1C(=O)CSc1nnc(-c2ccccc2Cl)o1 (centres undefined)	-	-	-	-	0	-
c1ccc2[nH]c(-c3ccnc4ccccc34)nc2c1	27	0	0	0	0	?
CC(C)CCOCC(O)CCC(=O)NNC(=S)Nc1ccccc1 (centres undefined)	0	0	0	0	0	0
Cc1cccc(Oc2ccc(NC(=O)CCC(=O)OCC(=O)c3ccc(Br)cc3)cc2)c1C	-	-	-	-	0	-
CCC1Oc2ccccc2N(CC(=O)NCCC2=CCCCC2)C1=O (centres undefined)	0	?	0	0	0	?
Cc1cccc(Nc2nc(-c3sc(C)nc3C)cs2)c1	29	0	50	0	0	?
O=C(CN1C(=O)C2C3C=CC(C3)C2C1=O)NCCC1=CCCCC1 (centres undefined)	22	0	0	0	0	0
Cc1cc(Cl)cc(Cl)c1OCC(=O)NCc1ccco1	0	0	0	0	39.8µM	?
O=C(c1ccc2c(c1)OCO2)N1CCC(Cc2ccccc2)CC1	0	0	0	0	0	0
COc1ccc(OCc2cc(C(=O)NCCN3CCCc4ccccc43)no2)c(Cl)c1	16	?	0	0	0	0
CCC(C)C(N)C(=O)NC(CC(N)=O)C(=O)NC(CC(C)C)C(=O)NC(CCCCN)C(=O)NC(C)C(=O)NC(CC(C)C)C(=O)NC(C)C(=O)NC(C)C(=O)NC(CC(C)C)C(=O)NC(C)C(=O)NC(CCCCN)C(=O)NC(CCCCN)C(=O)NC(C(=O)NC(CC(C)C)C(N)=O)C(C)CC (centres undefined)	0	-	0	-	-	-
COc1ccc(C(CNC(=O)C(CCSC)NC(=O)c2ccccc2Cl)N2CCCC2)cc1 (centres undefined)	-	?	-	-	0	?
CCN1C(=O)c2cccc3c(S(=O)(=O)NCc4cccnc4)ccc1c23	0	?	0	0	0	-

Screening results (PubChem)
